Laboratory results as given in PubChem BioAssay (NCI).
The panel holds about 83,000 compounds, 20% with a hit somewhere; the sample as a whole holds those more often.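 Treatment: one concentration, 48 hours, 96-well format. Scoring: percent growth, with anything below 10 considered active.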 Activity calls are given as the source filed them.

Assays:
Assay in all cases: NCI-60 one-dose screen, 48 h (100 = growth as untreated, 0 = no growth, -100 = all killed)
Details in all cases: 10 µM unless noted
[1] = test system: NCI-H23 lung
[2] = test system: NCI-H226 lung
[3] = test system: NCI-H322M lung
[4] = test system: HOP-62 NSCLC
[5] = test system: NCI-H460 lung
[6] = test system: HOP-92 NSCLC
[7] = test system: NCI-H522 lung
[8] = test system: A549/ATCC NSCLC
[9] = test system: 786-0 renal
[10] = test system: COLO 205 colon

Measured: growth

NC(=S)N/N=C(/CCN1CCCC1)CC(C1=C(O)C2=CCCCC2OC1=O)c1ccccc1 (stereo not given)
inactive: [1] 72.8% | [2] 85.7% | [3] 85.7% | [4] 79.1% | [5] 101% | [6] 68.3% | [7] 80.1% | [8] 99.4% | [9] 105% | [10] 102%

O=C1NN(C(=O)c2ccc(Cl)cc2)C(c2ccccc2)=N/C1=C\c1cn(-c2ccccc2)nc1-c1ccccc1
inactive: [1] 89.6% | [2] 106% | [3] 94.7% | [4] 90.3% | [5] 99.5% | [6] 94.6% | [7] 85% | [8] 88% | [9] 90.7% | [10] 109%

CC(=O)Nc1nc(N)nc(NC(C)=O)c1N=O
inactive: [1] 95.3% | [2] 105% | [3] 140% | [4] 106% | [5] 123% | [6] 108% | [7] 101% | [8] 107% | [9] 106% | [10] 116%

COc1ccc(-n2c(=S)sc3c(Cl)nc(C)nc32)c(OC)c1
inactive: [1] 31.8% | [2] 100% | [3] 61.9% | [4] 90% | [6] 54.2% | [7] 20.8% | [8] 91.3% | [9] 75.3% | [10] 61.1%
active: [5] 3.2%

CCOC(=O)/C(C#N)=C1/C(=O)Nc2ccccc21
inactive: [1] 108% | [2] 116% | [3] 127% | [4] 104% | [5] 120% | [6] 110% | [7] 183% | [8] 112% | [9] 124% | [10] 118%

O=C(NCc1cn(Cc2cccc(Oc3ccccc3)c2)nn1)c1cccnc1Nc1ccc(F)cc1
inactive: [1] 69.4% | [2] 88.5% | [3] 77.4% | [4] 59.3% | [5] 34.4% | [6] 114% | [7] 31.3% | [8] 59.5% | [9] 69.8% | [10] 70.7%

COc1cc(C2CC(c3ccc4c(c3)OCO4)=NN2C=O)cc(OC)c1OC (stereo not given)
active: [7] -3.85%
inactive: [1] 59.9% | [2] 58.3% | [3] 14.1% | [4] 36.7% | [5] 15.3% | [6] 74.6% | [8] 46.2% | [9] 37.4% | [10] 12.6%

COc1ccc(/C=C2\CN(Cc3cn(CCNc4ccnc5cc(Cl)ccc45)nn3)C/C(=C\c3ccc(OC)c(OC)c3)C2=O)cc1OC
active: [4] -7.73% | [5] -28.5% | [6] -16.1% | [7] -67.8%
inactive: [1] 48% | [2] 17% | [3] 44.7% | [8] 22.7% | [9] 15.9% | [10] 10.1%

CC(C)(C)n1cc(-c2ccnc(NCCNS(=O)(=O)c3ccc(C(F)(F)F)cc3)c2)c(-c2cccc(O)c2)n1
inactive: [1] 55.8% | [2] 67.2% | [3] 74.9% | [4] 71.5% | [5] 21.2% | [6] 35.4% | [7] 49% | [8] 41.1% | [9] 33.9%
active: [10] -33.8%

C=C(C)[C@@H]1C[C@@H]2Cc3ccc(Cl)c(C)c3N1O2
inactive: [1] 97.4% | [2] 107% | [3] 108% | [4] 98% | [5] 106% | [6] 77.5% | [7] 84.8% | [8] 89.9% | [9] 98.5% | [10] 112%

Cn1ccc(=O)c(S(N)(=O)=O)c1
inactive: [1] 95.6% | [2] 108% | [3] 108% | [4] 92.4% | [5] 102% | [6] 89.3% | [7] 96.2% | [8] 99.7% | [9] 103% | [10] 117%

COc1cc(Nc2ncccc2C(=O)NCc2cn(Cc3cccc(Oc4ccccc4)c3)nn2)cc(OC)c1
active: [7] 5.73%
inactive: [1] 66.2% | [2] 91.7% | [3] 65.2% | [4] 56.6% | [5] 20.2% | [6] 108% | [8] 38.6% | [9] 51% | [10] 38.3%
